Measurements from PubChem BioAssay (EPA / NIEHS).
Activity calls are given as the source filed them. Rule for the calls: active = hit-call score of the fitted dose curve at least 0.9, where 1 is the maximum; inactive = score below 0.9.

Read-out: matrix metalloproteinase-3 (MMP3), MMP3 (gene 4314)
Assay: LTEA_HepaRG_MMP3: Life Technologies and Expression Analysis (LTEA) Assay for matrix metalloproteinase-3 (MMP3) using HepaRG (AID 2283519)
Conditions: mRNA level, 48 h; actives raise or lower the signal
In short: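 HepaRG cells (~100,000/well) in serum-free induction medium were dosed in duplicate for 48 h with an 8-point half-log series from 100 uM, 0.5% DMSO. MMP3 mRNA was quantified by Fluidigm TaqMan qRT-PCR, normalized to three housekeeping genes.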

Row | Compound | outcome | AC50
1 | C=CC(N)=O | inactive | –
2 | Cc1cccc([N+](=O)[O-])c1 | inactive | –
3 | Cc1ccc(O)c(C)c1 | inactive | –
4 | CN(C)CCO | inactive | –
5 | O=C(N[C@H]1CN2CCC1CC2)c1cc2ccoc2cn1 | inactive | –
6 | O=S(=O)(O)C(F)(F)C(F)(F)C(F)(F)C(F)(F)C(F)(F)C(F)(F)F | inactive | –
7 | Cc1cc(-c2ccc(N)c(C)c2)ccc1N | inactive | –
8 | c1ccc(-c2ccccc2)cc1 | inactive | –
9 | C1CC2OC2CC1C1CO1 (stereo not drawn) | inactive | –
10 | Cc1ccccc1CO[C@@H]1C[C@@]2(C(C)C)CC[C@]1(C)O2 | inactive | –
11 | CCC(C)c1cc([N+](=O)[O-])cc([N+](=O)[O-])c1O (stereo not drawn) | – | 2.23 µM (active)

Read-out: Paternally Expressed 10 (PEG10), PEG10 (gene 23089)
Assay: LTEA_HepaRG_PEG10: Life Technologies and Expression Analysis (LTEA) Assay for Paternally Expressed 10 (PEG10) using HepaRG (AID 2283520);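 for AC50: differentiated HepaRG human liver cells in serum-free induction medium with 0.5% DMSO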
Conditions: mRNA level, 48 h; actives raise or lower the signal
In short: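 HepaRG, 48 h post-plating → serum-free induction medium → 48 h chemical exposure (duplicate, 8-pt, max 100 uM, half-log, 0.5% DMSO) → lysis in RLT → TaqMan qRT-PCR for PEG10, ACTB/GAPDH/POLR2A normalisation.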

Row | Compound | outcome | AC50
12 | c1cc2ccc3cccc4ccc(c1)c2c34 | inactive | –
13 | CCSC(=O)N(CC)C1CCCCC1 | inactive | –
14 | CC(C)(c1ccccc1)c1ccc(O)cc1 | – | 84.7 µM (active)
15 | CCOP(=S)(OCC)SCSC(C)(C)C | – | 50 µM (active)
16 | CCOC(=O)C(O)(c1ccc(Cl)cc1)c1ccc(Cl)cc1 | inactive | –
17 | Nc1ccc(-c2ccc(N)cc2)cc1 | – | 2.2 µM (active)
18 | COS(=O)(=O)OC | inactive | –
19 | CCCCCCCCCC[N+](C)(C)CCCCCCCCCC | – | 50 µM (active)
20 | O=C(O)C(F)(F)C(F)(F)C(F)(F)C(F)(F)C(F)(F)C(F)(F)C(F)(F)C(F)(F)C(F)(F)F | – | 12.1 µM (active)
21 | Cc1cccc(C)c1N | inactive | –
22 | CCCCCCCCCc1ccc(O)cc1 | inactive | –
23 | O=NN(c1ccccc1)c1ccccc1 | inactive | –
24 | CCCCCCCCOC(=O)c1ccccc1C(=O)OCCCCCCCC | inactive | –
25 | Oc1ccc(C(c2ccc(O)cc2)(C(F)(F)F)C(F)(F)F)cc1 | inactive | –
26 | O=C(O)C(F)(F)C(F)(F)C(F)(F)C(F)(F)C(F)(F)F | inactive | –
27 | NS(=O)(=O)C(F)(F)C(F)(F)C(F)(F)C(F)(F)C(F)(F)C(F)(F)C(F)(F)C(F)(F)F | – | 5.02 µM (active)

Row | Compound | outcome | AC50
28 | O=S(=O)(O)C(F)(F)C(F)(F)C(F)(F)C(F)(F)F | inactive | –
29 | CC1=C2C[C@H]3[C@@H](CC=C4C[C@@H](O)CC[C@@]43C)[C@@H]2CC[C@]12O[C@@H]1C[C@H](C)CN[C@H]1[C@H]2C | inactive | –
30 | CCC(C)(c1ccc(O)cc1)c1ccc(O)cc1 | – | 80.3 µM (active)
31 | CN(C)c1nc(=O)n(C2CCCCC2)c(=O)n1C | inactive | –
32 | Cc1ccccc1O | inactive | –
33 | C=CC(N)=O | inactive | –
34 | Cc1cccc([N+](=O)[O-])c1 | inactive | –
35 | Cc1ccc(O)c(C)c1 | inactive | –
36 | CN(C)CCO | inactive | –
37 | O=C(N[C@H]1CN2CCC1CC2)c1cc2ccoc2cn1 | inactive | –
38 | O=S(=O)(O)C(F)(F)C(F)(F)C(F)(F)C(F)(F)C(F)(F)C(F)(F)F | inactive | –
39 | Cc1cc(-c2ccc(N)c(C)c2)ccc1N | – | 33.7 µM (active)
40 | c1ccc(-c2ccccc2)cc1 | inactive | –
41 | C1CC2OC2CC1C1CO1 (stereo not drawn) | inactive | –
42 | Cc1ccccc1CO[C@@H]1C[C@@]2(C(C)C)CC[C@]1(C)O2 | inactive | –
43 | CCC(C)c1cc([N+](=O)[O-])cc([N+](=O)[O-])c1O (stereo not drawn) | – | 1.26 µM (active)
